The source of these data is PubChem BioAssay (Tox21).

Several values for one entry are separate records, joined by “and”; a condition that tells them apart may be missing. Equal entries are not always repeated. Records with an inconclusive call do not appear. Entries that show only a call come without a potency. Some compounds were tested as several samples or in several runs, with calls that do not always agree. Activity calls are given as the source filed them. The call rests on the fitted dose curve.

Chain of 5-hydroxytryptamine receptor 2A (Homo sapiens) (P28223 whole entry, looked up): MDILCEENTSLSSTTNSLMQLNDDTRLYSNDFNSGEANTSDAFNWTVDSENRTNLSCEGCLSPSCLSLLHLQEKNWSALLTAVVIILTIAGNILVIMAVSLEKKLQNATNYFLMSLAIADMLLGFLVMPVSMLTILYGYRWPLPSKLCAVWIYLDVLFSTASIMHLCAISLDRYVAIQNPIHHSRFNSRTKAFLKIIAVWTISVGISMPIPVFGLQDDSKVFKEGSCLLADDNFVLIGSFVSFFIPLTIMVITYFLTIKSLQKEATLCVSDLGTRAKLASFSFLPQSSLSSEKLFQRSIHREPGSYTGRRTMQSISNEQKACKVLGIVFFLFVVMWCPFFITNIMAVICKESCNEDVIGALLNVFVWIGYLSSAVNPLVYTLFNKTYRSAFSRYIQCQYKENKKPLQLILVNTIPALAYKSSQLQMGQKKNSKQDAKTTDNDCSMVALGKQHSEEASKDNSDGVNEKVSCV
Chain of Muscarinic acetylcholine receptor M1 (Homo sapiens) (P11229 whole entry, looked up): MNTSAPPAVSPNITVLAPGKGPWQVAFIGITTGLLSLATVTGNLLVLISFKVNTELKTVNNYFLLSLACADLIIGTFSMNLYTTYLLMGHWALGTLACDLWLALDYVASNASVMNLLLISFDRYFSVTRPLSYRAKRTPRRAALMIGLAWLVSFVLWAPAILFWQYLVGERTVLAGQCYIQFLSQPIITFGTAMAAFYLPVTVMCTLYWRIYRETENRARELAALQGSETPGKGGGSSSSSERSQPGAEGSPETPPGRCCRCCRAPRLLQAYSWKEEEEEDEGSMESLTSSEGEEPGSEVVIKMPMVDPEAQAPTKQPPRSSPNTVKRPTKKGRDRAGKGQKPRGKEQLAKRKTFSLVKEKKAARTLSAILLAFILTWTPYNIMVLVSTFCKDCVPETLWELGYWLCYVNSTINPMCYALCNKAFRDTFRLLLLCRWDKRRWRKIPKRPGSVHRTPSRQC

In one experiment the target is 5-hydroxytryptamine receptor 2A (Homo sapiens) (UniProt P28223). Nature of the experiment: 5-hydroxytryptamine receptor 2A (HTR2A) small molecule agonists, cell-based qHTS assay (AID 1963587). Further: nearly all actives have a fitted effect of over 30% in size. Further: potency means the concentration at half of the fitted maximal effect. The conditions noted are these: HTR2A-CHO cells, calcium flux fluorescence, agonist mode; series mostly up to 76.8 µM; activation: at the top concentration. The method in brief:
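HTR2A-CHO cells, plated 18 h at 37 C/5% CO2, dye-loaded 1 h at 37 C; compounds in DMSO added by pin tool (agonist mode). Intracellular calcium flux read as kinetic fluorescence on FDSS over 2 min at 1 s intervals.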
As for `N#Cc1ccccc1`, the Potency result is “inactive”.

For `C=C(CC(=O)O)C(=O)O`, the Potency entry was “inactive”.

With `O=C(OCC1CCC2OC2C1)C1CCC2OC2C1` (stereo not drawn), the Potency entry was “inactive”.

Take `CC(=O)NS(=O)(=O)c1ccc(N)cc1`: the Potency entry is “inactive”.

With `Cc1cc(CC(=O)O)n(C)c1C(=O)c1ccc(Cl)cc1`, the Potency entry was “inactive”.

In the case of `Cc1cc(C)c(O)c(C)c1`, the Potency entry is “inactive”.

Consider `Nc1ccc(S(=O)(=O)Nc2cnc3ccccc3n2)cc1`, for which the Potency entry was “inactive”.

Consider `CN(C)c1ccc(C(=C2C=CC(=[N+](C)C)C=C2)c2ccccc2)cc1`, for which the Potency entry was “inactive”.

As for `c1ccc2cc(Nc3ccc(Nc4ccc5ccccc5c4)cc3)ccc2c1`, the Potency entry is “inactive”.

In the case of `COc1ccc([C@@H]2CC(=O)c3c(O)cc(O[C@@H]4O[C@H](CO[C@@H]5O[C@@H](C)[C@H](O)[C@@H](O)[C@H]5O)[C@@H](O)[C@H](O)[C@H]4O)cc3O2)cc1OC`, the Potency entry was “inactive”.

In the case of `CC(=O)N[C@@H](CS)C(=O)O`, the Potency entry was “inactive”.

As for `CC(=O)OCc1ccc2c(c1)OCO2`, the Potency result is “inactive”.

On to `Cc1cc(C)c(C)cc1C`, for which the Potency entry was “inactive”.

Regarding `Oc1c(Cl)cc(Cl)c(Cl)c1Cl`, the Potency entry was “inactive”.

As to `CC1(C)C(=O)N(Cl)C(=O)N1Cl`, the Potency entry was “inactive”.

In the case of `Cc1ccc(C)c(O)c1`, the Potency result was “inactive”.

In the case of `NC(N)=S`, the Potency result was “inactive and 54.9 µM (active)”.

In the case of `CCCCCCCCCCO`, the Potency result was “inactive”.

On to `OCCOCCOCCOCCO`, for which the Potency result was “inactive”.

`O=c1cc[nH]c(=S)[nH]1`: the Potency result was “inactive”.

`CCCCCCCCCCCCCC(=O)O`: the Potency entry was “inactive”.

For the compound `Oc1ccc(Cc2ccccc2O)cc1`, the Potency entry is “inactive”.

Consider `ClC1=C(Cl)C(Cl)(Cl)C(Cl)=C1Cl`, for which the Potency result is “inactive”.

Regarding `CCOC(=O)CC(=O)OCC`, the Potency result is “inactive”.

With `CCn1c2ccccc2c2cc(N)ccc21`, the Potency entry is “inactive”.

Consider `CC(=O)CC(=O)N(C)C`, for which the Potency entry was “inactive”.

For `C=CCCCCCCCCCC`, the Potency entry was “inactive”.

As to `CCCCCNCCCCC`, the Potency entry was “inactive”.

On to `O=C(CC(C(=O)OC1CCCCC1)S(=O)(=O)O)OC1CCCCC1` (stereo not drawn), for which the Potency result was “inactive”.

As for `CN(C)CCOC(=O)COc1ccc(Cl)cc1`, the Potency entry was “inactive”.

As to `CCCN(CCC)C(=O)SCC`, the Potency entry was “inactive”.

For a further experiment, the target named is Muscarinic acetylcholine receptor M1 (Homo sapiens) (UniProt P11229). Nature of the experiment: Cholinergic receptor muscarinic 1 (CHRM1) small molecule antagonists, cell-based qHTS assay (AID 1963588). Further: nearly all actives have a fitted effect of over 40% in size. Further: potency means the concentration at half of the fitted maximal effect. The conditions noted are these: CHRM1-CHO antagonist mode, calcium flux fluorescence; series mostly up to 61.5 µM; activity, negative = inhibition: at the top concentration. The method in brief:
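Compounds were tested at 15 concentrations in three independent runs. Dye-loaded CHRM1-CHO cells were exposed 5 min at room temperature before stimulation by acetylcholine added at 50nM. Intracellular calcium was read kinetically on FDSS for 3 min.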
(In general: In qHTS, concentration-response curves come from the screen itself.)
Turning to `N#Cc1ccccc1`, the Potency result was “inactive”.

In the case of `C=C(CC(=O)O)C(=O)O`, the Potency entry is “inactive”.

As to `O=C(OCC1CCC2OC2C1)C1CCC2OC2C1` (stereo not drawn), the “activity, negative = inhibition” value was 0.199% (inactive).

For the compound `CC(=O)NS(=O)(=O)c1ccc(N)cc1`, the Potency entry was “inactive”.

For the compound `Cc1cc(CC(=O)O)n(C)c1C(=O)c1ccc(Cl)cc1`, the Potency result is “inactive”.

Turning to `CCCCNS(=O)(=O)c1ccccc1`, the “activity, negative = inhibition” value is -0.542% (inactive).

In the case of `Cc1cc(C)c(O)c(C)c1`, the “activity, negative = inhibition” value is 7.35% (inactive).

For `Nc1ccc(S(=O)(=O)Nc2cnc3ccccc3n2)cc1`, the Potency result is “inactive”.

Take `CN(C)c1ccc(C(=C2C=CC(=[N+](C)C)C=C2)c2ccccc2)cc1`: the Potency was 4.72 µM (active) and inactive and 18.3 µM (active).

In the case of `COc1ccc([C@@H]2CC(=O)c3c(O)cc(O[C@@H]4O[C@H](CO[C@@H]5O[C@@H](C)[C@H](O)[C@@H](O)[C@H]5O)[C@@H](O)[C@H](O)[C@H]4O)cc3O2)cc1OC`, the Potency result was “inactive”.

For `CC(=O)N[C@@H](CS)C(=O)O`, the Potency result is “inactive”.

Consider `OCC1CCCO1` (stereo not drawn), for which the Potency result was “inactive”.

For `CC(=O)OCc1ccc2c(c1)OCO2`, the Potency result is “inactive”.

On to `Cc1cc(C)c(C)cc1C`, for which the Potency result is “inactive”.

On to `Oc1c(Cl)cc(Cl)c(Cl)c1Cl`, for which the “activity, negative = inhibition” value is -3.19% (inactive).

In the case of `CC1(C)C(=O)N(Cl)C(=O)N1Cl`, the Potency entry was “inactive”.

With `NC(N)=S`, the Potency result is “inactive”.

Take `CCCCCCCCCCO`: the Potency result is “inactive”.

Consider `OCCOCCOCCOCCO`, for which the Potency result is “inactive”.

As to `O=c1cc[nH]c(=S)[nH]1`, the Potency entry was “inactive”.

Turning to `CCCCCCCCCCCCCC(=O)O`, the Potency entry was “inactive”.

As for `Oc1ccc(Cc2ccccc2O)cc1`, the Potency result is “inactive”.

On to `ClC1=C(Cl)C(Cl)(Cl)C(Cl)=C1Cl`, for which the Potency entry was “inactive”.

Take `CCOC(=O)CC(=O)OCC`: the Potency entry was “inactive”.

Regarding `CCCCOCCOCCOC(C)=O`, the Potency entry is “inactive”.

Regarding `CC(=O)CC(=O)N(C)C`, the Potency entry is “inactive”.

As to `CCCCCNCCCCC`, the Potency entry is “inactive”.

As for `O=C(CC(C(=O)OC1CCCCC1)S(=O)(=O)O)OC1CCCCC1` (stereo not drawn), the Potency result was “inactive”.

As to `CN(C)CCOC(=O)COc1ccc(Cl)cc1`, the Potency entry is “inactive”.

Turning to `CCCN(CCC)C(=O)SCC`, the Potency entry is “inactive”.

For the next experiment the target is unchanged. Nature of the experiment: Cholinergic receptor muscarinic 1 (CHRM1) small molecule agonists, cell-based qHTS assay (AID 1963589). Further: nearly all actives have a fitted effect of over 35% in size. To be noted: CHRM1-CHO cells, agonist mode, calcium flux fluorescence; series mostly up to 76.8 µM; activation: at the top concentration. The procedure, abridged: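 Cells were plated and incubated 18 h at 37 C/5% CO2, loaded with calcium dye for 1 h at 37 C, then treated with compounds in DMSO. Fluorescence was recorded kinetically at 1 sec intervals.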
For `N#Cc1ccccc1`, the Potency result is “inactive”.

In the case of `C=C(CC(=O)O)C(=O)O`, the Potency entry was “inactive”.

For the compound `CC(=O)NS(=O)(=O)c1ccc(N)cc1`, the Potency result was “inactive”.

Take `Cc1cc(CC(=O)O)n(C)c1C(=O)c1ccc(Cl)cc1`: the Potency entry was “inactive”.

On to `CCCCNS(=O)(=O)c1ccccc1`, for which the Potency result was “inactive”.

For the compound `Cc1cc(C)c(O)c(C)c1`, the Potency result was “inactive”.

Regarding `Nc1ccc(S(=O)(=O)Nc2cnc3ccccc3n2)cc1`, the Potency result was “inactive”.

Turning to `c1ccc2cc(Nc3ccc(Nc4ccc5ccccc5c4)cc3)ccc2c1`, the Potency result was “inactive”.

Turning to `COc1ccc([C@@H]2CC(=O)c3c(O)cc(O[C@@H]4O[C@H](CO[C@@H]5O[C@@H](C)[C@H](O)[C@@H](O)[C@H]5O)[C@@H](O)[C@H](O)[C@H]4O)cc3O2)cc1OC`, the Potency entry was “inactive”.

With `CC(=O)N[C@@H](CS)C(=O)O`, the Potency result is “inactive”.

For the compound `OCC1CCCO1` (stereo not drawn), the Potency result was “inactive”.

Regarding `CC(=O)OCc1ccc2c(c1)OCO2`, the Potency entry is “inactive”.

Take `Cc1cc(C)c(C)cc1C`: the Potency entry is “inactive”.

Regarding `Oc1c(Cl)cc(Cl)c(Cl)c1Cl`, the Potency result is “inactive”.

With `CC1(C)C(=O)N(Cl)C(=O)N1Cl`, the Potency result was “inactive”.

For the compound `Cc1ccc(C)c(O)c1`, the Potency entry was “inactive”.

On to `NC(N)=S`, for which the Potency result is “inactive”.

On to `CCCCCCCCCCO`, for which the Potency entry was “inactive”.

`OCCOCCOCCOCCO`: the Potency entry is “inactive”.

In the case of `O=c1cc[nH]c(=S)[nH]1`, the Potency result is “inactive”.

Turning to `CCCCCCCCCCCCCC(=O)O`, the Potency entry was “inactive”.

With `O=S(=O)(O)c1ccc2cc(O)ccc2c1`, the Potency entry was “inactive”.

Consider `Oc1ccc(Cc2ccccc2O)cc1`, for which the Potency entry is “inactive”.

For the compound `ClC1=C(Cl)C(Cl)(Cl)C(Cl)=C1Cl`, the Potency result was “inactive”.

For `CCOC(=O)CC(=O)OCC`, the Potency result is “inactive”.

Turning to `CCCCOCCOCCOC(C)=O`, the Potency entry is “inactive”.

Regarding `CCn1c2ccccc2c2cc(N)ccc21`, the Potency entry is “inactive”.

Consider `C=CCCCCCCCCCC`, for which the Potency result was “inactive”.

In the case of `CCCCCNCCCCC`, the Potency result is “inactive”.

Consider `O=C(CC(C(=O)OC1CCCCC1)S(=O)(=O)O)OC1CCCCC1` (stereo not drawn), for which the Potency result was “inactive”.

Regarding `CN(C)CCOC(=O)COc1ccc(Cl)cc1`, the Potency entry is “inactive”.

Regarding `CCCN(CCC)C(=O)SCC`, the Potency result is “inactive”.
